This note sets out measurements from PubChem BioAssay AID686979 (National Center for Advancing Translational Sciences (NCATS), 2013).

Screen size: about 420,000 compounds; about 50,000 (12%) were called active. Where a call stands in place of a potency, no number is given. Roughly 26% stayed inconclusive and do not appear here. This is one part of a sample in which actives are shown more often than they occur. Calls follow the shape of the dose curve; as a rule, active = well fitted inhibition curve with a large enough effect; inconclusive = small, poorly fitted or top-dose-only effect; inactive = flat fitted curve, though single readings scatter.
Potency is read from the fitted curve at half-maximal effect.

A short description of the test: qHTS for Inhibitors of human tyrosyl-DNA phosphodiesterase 1 (TDP1): qHTS in cells in presence of CPT. Also: nearly all actives have a fitted effect of over 55% in size. Particulars: chicken DT40 Tdp1-/-;hTDP1 cells + 20 nM CPT, ATP luminescence, 48 h; series mostly up to 46.2 µM. Summed up: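 Chicken DT40 Tdp1-/- cells complemented with human TDP1, 400 cells/well, exposed to compounds plus 20 nM camptothecin for at least 48 h at 37 C; viability read as ATP content by CellTiter-Glo luminescence.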
Regarding `C=C1O[C@@](CO)(n2cnc3c(N)ncnc32)[C@H](O)[C@@H]1O`, the Potency result is “inactive”. For the compound `O=C(/C=C/c1cccc([N+](=O)[O-])c1)OCC(=O)N1CCOCC1`, the Potency entry was “inactive”. As to `CCOC(=O)CSC1=Nc2ccccc2C2=NC(CCC(=O)NCc3ccc(F)cc3)C(=O)N12` (stereo unspecified), the Potency result was “inactive”. As for `Cc1cc(C)nc(N/N=C/c2ccncc2)n1`, the entry is “inactive”.

On to `NS(=O)(=O)c1ccc(CCNC(=O)CN2C(=O)c3ccccc3S2(=O)=O)cc1`, for which the Potency result is “inactive”. As for `O=S(=O)(Nc1ccccc1)c1ccc(NS(=O)(=O)c2cccs2)cc1`, the entry is “inactive”; as for `Cc1cc(C)c(OCC(=O)N(Cc2cccs2)C2CCS(=O)(=O)C2)c(C)c1` (stereo unspecified), “inactive”; as for `CCCCN(C=O)c1c(CC)nc2c(OCCC3CCCCC3)cccn12`, 16.4 µM (active). As for `COCC(C)NS(=O)(=O)c1ccc(N2CCCCS2(=O)=O)cc1` (stereo unspecified), the entry is “inactive”; as for `CCC1CCCCN1S(=O)(=O)Cc1ccccc1Cl` (stereo unspecified), “inactive”; as for `Cc1cccc(NS(=O)(=O)c2cc(Cl)ccc2Cl)n1`, “inactive”. Under `COC(=O)Cc1[nH]n(-c2nc3ccccc3s2)c(=O)c1C(C)=Nc1ccc(OC)cc1` stands 5.17 µM (active); under `CC(C)=C1SC(N2CCN(c3ccc(C)c(Cl)c3)CC2)=NC1=O`, “inactive”. Consider `S=C(Nc1cccc(Cl)c1)Nc1ccc2cn[nH]c2c1`, for which the Potency result is “inactive”. Under `Cc1cc(Br)ccc1NC(=O)c1cnc(N2CCN(c3ccccn3)CC2)c2ccccc12` stands 14.6 µM (active); under `CN(c1ccc(C(=O)NCCC2=CCCCC2)cc1)S(C)(=O)=O`, “inactive”; under `Cc1cccc(N2C(=O)N3[C@H](c4ccc(F)cc4)[C@@H]4C(=O)N(C5CCCCC5)C(=O)[C@@H]4[C@]3(Cc3ccccc3)C2=O)c1`, “inactive”. `Cc1cc(OCC(=O)NCC(O)c2ccccc2)c2c(C)c(C)c(=O)oc2c1` (stereo unspecified): the Potency result is “inactive”. For the compound `CN1CCN(c2nc3c(c(=O)[nH]c(=O)n3C)n2Cc2cccc3ccccc23)CC1`, the Potency result is “inactive”. For the compound `COC(=O)c1ccc2nc(-c3cccc(Br)c3)c(Cc3ccccc3C(F)(F)F)n2c1`, the Potency entry is “inactive”. As for `CCOc1ccc(S(=O)(=O)N2CCCCC2)cc1NC(=O)CN1CCCC1c1cccs1` (stereo unspecified), the figure is 3.66 µM (active); as for `CCOc1ccccc1C1CC(c2ccc(Cl)cc2)Nc2nc(N)nn21` (stereo unspecified), 18.4 µM (active). As for `Cn1c(Cc2cccs2)nnc1SCC(=O)Nc1ccccc1`, the entry is “inactive”; as for `COc1cc(C=O)c(Br)cc1OCC(=O)NCc1ccccc1`, “inactive”; as for `CC(=O)Nc1ccc(S(=O)(=O)NC(C)C(=O)OCCOc2ccc(F)cc2)cc1` (stereo unspecified), “inactive”. Under `Cc1ccc(-c2nn3c(=O)cc(CN4CCN(S(=O)(=O)c5ccc(Cl)cc5)CC4)nc3s2)cc1` stands “inactive”.

Turning to `O=C1COc2ccc(S(=O)(=O)NCCc3ccc(Cl)cc3)cc2N1`, the Potency entry was “inactive”.

As for `C=CCc1cc(C)ccc1OCCCn1ccnc1`, the Potency entry was “inactive”. As for `O=C(c1ccc2c(c1)N(Cc1ccccc1)C(=O)c1ccccc1S2(=O)=O)N1CCCC1`, the figure is 11.6 µM (active). Consider `CC1CCC2(CC1)NC(=O)N(CC(=O)c1cccn1C)C2=O` (stereo unspecified), for which the Potency result was “inactive”. Under `COc1ccc(CCNC(=O)COc2cc(C)cc3oc(=O)c(C)c(C)c23)cc1OC` stands “inactive”; under `O=C(NC1CCCCC1)c1cc(C2CC2)on1`, “inactive”.

`COCCN(C(=O)CCC(=O)Nc1nccs1)C(C(=O)NCCC(C)C)c1ccc(F)cc1` (stereo unspecified): the Potency entry was “inactive”. Under `NC(=O)c1ncn([C@@H]2O[C@H](CNCc3cnc(N4CCOCC4)s3)[C@@H](O)[C@H]2O)n1` stands “inactive”; under `CC(Nc1ccc([N+](=O)[O-])cc1[N+](=O)[O-])c1ccccc1` (stereo unspecified), “inactive”. Regarding `O=C(COc1ccc2c(C(F)(F)F)cc(=O)oc2c1)Nc1ccc2c(c1)OCCO2`, the Potency result is “inactive”. Under `COc1ccc(CNS(=O)(=O)c2ccc(NC(=O)N3CCCCC3)cc2)cc1` stands 18.4 µM (active); under `Cc1cccc(C)c1NC1=NC(=S)N(c2ccc(N(C)C)cc2)C1(C)C`, “inactive”.

In the case of `O=c1cc(COc2cccc(C(F)(F)F)c2)nc2sc3c(n12)CCCC3`, the Potency result is “inactive”.

For the compound `COc1ccc(-c2cc(C(=O)N(C)CC(=O)Nc3ccccc3Cl)c3ccccc3n2)cc1OC`, the Potency is 20.6 µM (active).

For `C[C@]12C=CC(=O)C=C1CC[C@@H]1[C@@H]2C(=O)C[C@@]2(C)[C@H]1CC[C@]2(O)C(=O)CO`, the Potency result was “inactive”. Under `CC1CCCCC1NC(=O)COC(=O)Cc1ccc(Cl)cc1` (stereo unspecified) stands “inactive”. Under `Cc1onc(-c2ccccc2Cl)c1C(=O)NCCn1ccc2ccccc21` stands “inactive”; under `CC(=O)c1cccc(NC(=O)C2CCCN2S(=O)(=O)c2cccc3nsnc23)c1` (stereo unspecified), “inactive”; under `CC1=C(C(=O)OC2CCCCC2)C(c2ccccc2F)NC(=O)N1` (stereo unspecified), “inactive”. In the case of `COc1ccc(OCCCC(=O)Oc2ccc(OC)cc2)cc1`, the Potency entry was “inactive”. In the case of `COc1ccc(NC(=O)N(C)C[C@@H]2OCc3cn(nn3)CCCC(=O)N([C@H](C)CO)C[C@H]2C)c(OC)c1`, the Potency result is “inactive”. Under `O=C(CNC(=O)c1cccnc1)N/N=C/c1cccnc1` stands “inactive”; under `CC(C)CNS(=O)(=O)c1ccc(C(=O)Nc2ccc3c(c2)OCO3)cc1`, “inactive”. Turning to `COc1ccc(C(=O)NNc2cc(C)nc(NNC(=O)c3ccc(OC)cc3)n2)cc1`, the Potency result was “inactive”.

Consider `Cc1ccc(S(=O)(=O)n2oc(=O)c(C3CCCCC3)c2N)cc1`, for which the Potency entry is “inactive”. Under `CCC(CC)c1nn2cc(-c3ccccc3)nc2s1` stands “inactive”. Under `CCOC(=O)CCCCCC(=O)Nc1ccc2c(c1)CC(=O)N([C@@H](C)CO)C[C@H](C)[C@@H](CN(C)Cc1ccccc1)O2` stands 18.4 µM (active). As for `C=CCOc1ccc(Cl)cc1CNCCCN1CCOCC1`, the entry is “inactive”; as for `COC(=O)c1ccc(CNC(=O)C2CCC(=O)N(Cc3ccccn3)C2)cc1` (stereo unspecified), “inactive”; as for `Cc1nn(-c2ccc(F)cc2)c(Cl)c1/C=C(/CCC(=O)O)c1nc2ccccc2s1`, “inactive”. For `CN(C)C(=O)c1cccc(-c2cnc3sc(NCc4ccc5c(c4)OCO5)nn23)c1`, the Potency is 16.4 µM (active).

Consider `CCOc1ccc(C2c3[nH]c4ccccc4c3CCN2Cc2cccn2-c2ncccn2)cc1` (stereo unspecified), for which the Potency is 20.6 µM (active). As for `Cc1ccc(S(=O)(=O)Oc2ccc(/C=N/NC(=O)c3ccncc3)cc2)cc1`, the entry is “inactive”; as for `O=C(CSc1ncn[nH]1)Nc1ccc(Br)cc1Br`, “inactive”; as for `O=C(c1cc(Cl)cc(Cl)c1)N1CCC(=O)N(C(COCc2ccccc2)Cc2ccccc2)CC1` (stereo unspecified), 13 µM (active). On to `COc1ccc(C(=O)NC(=S)N2CCCCC2c2cccnc2)cc1OC` (stereo unspecified), for which the Potency result was “inactive”.

Turning to `CCn1c2ccccc2c2nnc(SCC(=O)O)nc21`, the Potency result is “inactive”. In the case of `Cc1cccc(NC(=O)c2ccc([N+](=O)[O-])o2)c1`, the Potency is 16.4 µM (active). As to `COc1ccc(CCNC(=O)C(=O)NCc2ccccc2C)cc1OC`, the Potency result was “inactive”. Take `N#Cc1cccc(CN2CCC(=O)N(CCO)CC2)c1`: the Potency entry is “inactive”.
